The record followed here is PubChem BioAssay (NCI).

About 83,000 compounds went through this panel and 20% of them were active in at least one assay; those are over-represented in the sample as a whole.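 Step 1: grow cells in 96-well plates. Step 2: add test compound at a single concentration. Step 3: incubate 48 h. Step 4: record percent growth.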 Unmarked numbers belong to inactive results. Active and inactive are the calls of the source. How the source made its calls: active means growth percent below 10; inactive means the rest.

The test deals with HL-60(TB) leukemia. The test can be described thus: NCI-60 one-dose screen, 48 h (100 = growth as untreated, 0 = no growth, -100 = all killed). Conditions: 10 µM unless noted.
Regarding `CCOC(=O)C1=C(N)N(c2ccc(C)cc2)C2=C(C(=O)CC(C)(C)C2)C1c1ccccc1OC` (stereo not given), the growth was 98.9%. For the compound `COC(=O)/C=C/c1cccc2c1C(=O)NC(C)(c1cc3ccccc3oc1=O)N2` (stereo not given), the growth is 40%. To `CN(C)CCCc1ccc(Nc2cnn(C)c(=O)c2Cl)cc1` belongs 81%. For `CCOC(=O)C1=C(N)N(c2ccc(C)cc2)C2=C(C(=O)CC(C)(C)C2)C1c1ccccc1Br` (stereo not given), the growth is -11.2% (active).

On to `Cc1ccc(C2=NN(c3nc(-c4cc5ccccc5oc4=O)cs3)C(c3ccc(C)cc3)C2)cc1` (stereo not given), for which the growth is 91%. On to `O=c1oc2ccccc2cc1-c1csc(N=Nc2c(O)[nH]c3ccc(Cl)cc23)n1`, for which the growth was 99.1%.

Turning to `Nc1nc(-c2ccccc2)c(N=Nc2ccc(Cl)cc2[N+](=O)[O-])s1`, the growth is 83.8%. To `O=C(CN1CCN(c2ncnc3c2cnn3-c2ccccc2)CC1)Nc1ccc(Br)cc1` belongs 64.3%. Under `COc1c(F)ccc(C(=O)Nc2ccc3nc(NC(=O)C4CCCN(S(=O)(=O)C5CC5)C4)sc3c2)c1F` (stereo not given) stands 32.4%. On to `O=C(CNc1nc(-c2ccccc2)cs1)Nc1ccc([N+](=O)[O-])cc1Cl`, for which the growth was 21.9%. Turning to `C#C[C@]1(O)CC[C@H]2[C@@H]3CC=C4c5sc(Nc6ccc(N(C)C)cc6)nc5CC[C@]4(C)[C@H]3CC[C@@]21C`, the growth was -26.1% (active). `COc1ccc(-c2cc(C(=O)N=Nc3c(O)[nH]c4ccccc34)c3ccccc3n2)cc1`: the growth is 56.2%. For the compound `COc1ccc2[nH]cc(-c3cc(N)n4nc(-c5c[nH]c6ccccc56)cc4n3)c2c1`, the growth is -44.7% (active). With `CC(/C=C1\SC(=S)N(CCCC(=O)NC(CC(C)C)C(=O)O)C1=O)=C\c1ccccc1` (stereo not given), the growth is 63.4%.

As to `CN1CCN(Cc2ccc(C(=O)Nc3cccc(Nc4ccc5cc(O)ccc5n4)c3)cc2C(F)(F)F)CC1`, the growth was -70.2% (active). With `Cc1occc1C(=O)NN1C(=O)/C(=C/C=C/c2ccc([N+](=O)[O-])o2)SC1=S`, the growth is 0.964% (active). To `COc1cccc(COc2ccc(/C=C3\Oc4cc(O)ccc4C3=O)cc2)c1` belongs 79.5%; to `COc1ccc2nc(Cl)c(-c3cc(-c4ccccc4)nc(=O)[nH]3)cc2c1`, 3.35% (active); to `O=C(CSc1nnc(-c2c[nH]c3ccccc23)n1-c1ccccc1)c1ccc(Br)cc1`, 44.5%.

Take `Cc1cc(C)cc(Oc2cccc(-c3c(C)nnn3C3CCN(CCN(C)C)CC3)n2)c1`: the growth is -37% (active). `COc1ccc(NC(=O)Cn2c(/C=C/c3cccc(OC)c3)nc3ccccc3c2=O)cc1`: the growth was 94.6%. To `CN1CCc2c(sc3ncnc(N/N=C/c4cn(-c5ccccc5)nc4-c4ccc(Cl)cc4)c23)C1` belongs -12.4% (active). To `COCOc1cc2oc(C(=O)N[C@@H](Cc3ccccc3)C(O)C(=O)NCc3ccccc3)c(C)c(=O)c2cc1OCOC` (stereo not given in full) belongs 96.5%; to `O/N=C(\CSc1nnc(-c2c[nH]c3ccccc23)n1-c1ccccc1)c1ccc(Cl)cc1`, -25.9% (active). To `CSc1ccc(NC(=O)c2ccc3nnn(/C(C#N)=C/c4ccccn4)c3c2)cc1` belongs 2.93% (active). For `Cc1ccc(/C=C/c2n(Cc3ccc4ccccc4c3)c3ccccc3[n+]2Cc2ccc3ccccc3c2)cc1`, the growth is -45.5% (active). For the compound `Cn1cc(-c2nc(N)nnc2-c2c[nH]c3ccc(F)cc23)c2cc(Br)cnc21`, the growth was -34% (active). As for `CC1(C)CC[C@]2(C(=O)Nc3ccc(Br)cc3)CC[C@]3(C)C(=CCC4[C@@]5(C)C[C@@H](O)[C@H](O)[C@@](C)(CO)C5CC[C@]43C)C2C1` (stereo not given in full), the growth was -13.2% (active). Under `CNc1nc2ccccc2n2c(-c3ccc(O)c(O)c3)cnc12` stands -19.6% (active). To `CCCSc1nnc(-c2c(C)nc3sccn23)o1` belongs 98.3%; to `CCCCSc1nc(NCCc2c[nH]c3ccccc23)c(C#N)c(-c2ccccc2)n1`, 45.8%; to `O=C(NC(=S)N1CCN(c2ncnc3c2cnn3-c2ccccc2)CC1)c1ccc(F)cc1`, 64.8%.

As for `O=C(Nc1ccc(Br)cc1)Nc1ccc(-c2ccc3c(c2)NC(=O)/C3=C\c2ccc[nH]2)cc1`, the growth was 33.4%. To `C#CCOc1cc(N(CC)CC)ccc1C(C(=O)NC(C)(C)C)N(C(=O)C1CCc2cc(F)ccc2O1)c1ccccc1F` (stereo not given) belongs -13.5% (active).

Take `COc1ccc(C(=O)/C=C/c2ccc3c(c2)OCCO3)cc1S(N)(=O)=O`: the growth was 95.1%.
